# Where “and” joins values, the source holds several entries; their conditions need not be identical. Equal entries are not always repeated. Records with an inconclusive call do not appear. For some assays here: Entries with a potency or affinity are not part of this list. Calls of active or inactive are those of the source.
# Tests used:
# [1] = qHTS profiling of the MIPE4 collection as inhibitors of Plasmodium falciparum (3D7) proliferation (AID 743344);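 further: scaled between DMSO vehicle wells and 0.29 µM artemisinin as full inhibition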; settings: P. falciparum 3D7 in erythrocytes, SYBR Green DNA fluorescence, 72 h; at 28.5 µM unless noted
# Summary of the method: (§1)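 Parasite DNA was quantified by SYBR Green I fluorescence (ex 485, em 535 nm) after overnight lysis in saponin/Triton buffer at room temperature. Cultures at 0.3% parasitemia and 2.5% hematocrit were first exposed to compound for 72 h at 37 C; signals were normalised to artemisinin (0.29 uM) and vehicle wells.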
# [2] = qHTS profiling of the MIPE4 collection as inhibitors of Plasmodium falciparum (DD2) proliferation (AID 743345); settings: P. falciparum Dd2 in erythrocytes, SYBR Green DNA, 72 h; at 28.5 µM unless noted
# Summary of the method: as §1
# [3] = qHTS profiling of the MIPE4 collection as inhibitors of Plasmodium falciparum (DD2) proliferation (Rep 2) (AID 743346); settings: P. falciparum Dd2 in erythrocytes, SYBR Green DNA, 72 h; at 28.5 µM unless noted
# Summary of the method: as §1
# [4] = qHTS profiling of the MIPE4 collection as inhibitors of Plasmodium falciparum (HB3) proliferation (AID 743347);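 further: plate controls were DMSO vehicle wells for no effect and artemisinin wells for full effect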; settings: P. falciparum HB3 in erythrocytes, SYBR Green DNA, 72 h; at 28.5 µM unless noted
# Summary of the method: as §1
# [5] = Ebola virus entry assay, green fluorescence channel
# [6] = Ebola virus entry assay, blue channel fluorescence
# [7] = Ebola virus entry assay, green fluorescence channel; remark: listed apart in the source
# [8] = Ebola virus entry assay, ratio channel readout
# [9] = Ebola virus entry assay, blue channel fluorescence; remark: listed apart in the source
# [10] = Ebola virus entry assay, ratio channel
# [11] = Ebola virus entry assay, green channel fluorescence
# [12] = qHTS Assay for Identifying Gametocytocidal Compounds (AID 743244; active means well fitted curve in the direction sought with a large enough effect; an effect the other way counts as inactive or inconclusive; further: potency means the concentration at half of the fitted maximal effect;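 on max response: on the % scale 0 is the no-effect control and ±100 the full control effect; actives lower the fluorescent signal which means gametocytes are killed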); settings: P. falciparum 3D7 stage III-V gametocytes, alamarBlue, 72 h; max response: stronger effect = lower value
# Summary of the method: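 Stage III–V gametocytes of P. falciparum 3D7 were seeded at 20,000 cells/well onto pre-dispensed compounds. After 72 h, 37 °C, 5% CO2, alamarBlue was added for another 24 h.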
# [13] = molecular target: T1, Hexokinase-4 (Homo sapiens) + Glucokinase regulatory protein (Homo sapiens) (UniProt P35557+Q14397); assay: qHTS assay for inhibitors of recombinant human GCK-GKRP interaction: Diaphorase-coupled assay (AID 743205; active means well fitted curve in the direction sought with a large enough effect; an effect the other way counts as inactive or inconclusive)
# T1 sequence (P35557 whole entry, looked up): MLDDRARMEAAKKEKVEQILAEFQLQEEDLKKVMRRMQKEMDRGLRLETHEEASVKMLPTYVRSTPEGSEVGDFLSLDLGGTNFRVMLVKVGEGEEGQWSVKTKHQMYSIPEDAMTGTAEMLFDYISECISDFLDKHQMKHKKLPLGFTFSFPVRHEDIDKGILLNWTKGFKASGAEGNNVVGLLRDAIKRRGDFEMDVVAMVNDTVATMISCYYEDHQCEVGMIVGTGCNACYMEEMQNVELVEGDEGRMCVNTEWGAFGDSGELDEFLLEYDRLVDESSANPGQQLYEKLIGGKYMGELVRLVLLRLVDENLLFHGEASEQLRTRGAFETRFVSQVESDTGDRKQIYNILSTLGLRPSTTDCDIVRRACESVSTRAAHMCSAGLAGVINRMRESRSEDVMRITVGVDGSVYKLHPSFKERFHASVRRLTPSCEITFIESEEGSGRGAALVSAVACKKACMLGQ
# T1 sequence (Q14397 whole entry, looked up): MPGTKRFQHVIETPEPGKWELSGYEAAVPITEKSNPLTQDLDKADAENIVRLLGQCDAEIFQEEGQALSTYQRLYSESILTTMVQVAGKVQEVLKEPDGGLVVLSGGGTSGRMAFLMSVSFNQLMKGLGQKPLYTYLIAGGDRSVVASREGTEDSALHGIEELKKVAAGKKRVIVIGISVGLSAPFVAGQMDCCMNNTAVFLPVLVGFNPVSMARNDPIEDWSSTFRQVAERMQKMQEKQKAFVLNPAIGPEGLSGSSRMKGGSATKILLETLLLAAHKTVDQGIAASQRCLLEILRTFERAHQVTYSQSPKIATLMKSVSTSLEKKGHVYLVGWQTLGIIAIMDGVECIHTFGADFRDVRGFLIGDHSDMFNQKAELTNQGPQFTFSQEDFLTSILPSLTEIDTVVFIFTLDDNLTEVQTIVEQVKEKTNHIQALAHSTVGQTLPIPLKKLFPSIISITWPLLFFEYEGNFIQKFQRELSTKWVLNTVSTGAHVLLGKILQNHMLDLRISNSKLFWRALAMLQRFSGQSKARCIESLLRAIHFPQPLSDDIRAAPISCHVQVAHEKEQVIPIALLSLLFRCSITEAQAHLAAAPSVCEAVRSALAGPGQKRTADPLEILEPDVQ
# Summary of the method: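 Inhibitors of the GCK–GKRP complex relieve GKRP suppression of GCK, detected through a G6PDH–diaphorase cascade reducing resazurin. Human GST-GCK and FLAG-GKRP are used at 10 nM with 5 mM glucose and 0.4 mM ATP.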
# [14] = molecular target: T1, Hexokinase-4 (Homo sapiens) + Glucokinase regulatory protein (Homo sapiens); assay: qHTS assay for inhibitors of recombinant human GCK-GKRP interaction: ADP-Glo assay (AID 743206; active means well fitted curve in the direction sought with a large enough effect; an effect the other way counts as inactive or inconclusive;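 further: plate controls were DMSO plus enzyme for no effect and no enzyme for full effect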)
# Summary of the method: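 Pin-transferred compounds meet a 15 nM GST-GCK/15 nM FLAG-GKRP/2 uM S6P mix (dispense concentrations). ATP is then added to 0.4 mM final with 5 mM glucose, and the reaction runs 60 min at room temperature. ADP is quantified luminescently.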
# [15] = molecular target: T1, Hexokinase-4 (Homo sapiens) + Glucokinase regulatory protein (Homo sapiens); assay: qHTS assay for inhibitors of recombinant human GCK-GKRP interaction: HTRF assay (AID 743207; active means well fitted curve in the direction sought with a large enough effect; an effect the other way counts as inactive or inconclusive;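 further: 0% = DMSO with GCK present and -100% = DMSO wells lacking GCK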)
# Summary of the method: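 Steps: dispense GCK–GKRP complex (5 nM each, GST- and FLAG-tagged) with 2 uM S6P; pin in compounds; add XL665/Eu-cryptate-labelled antibodies; incubate 60 min at room temperature; read time-resolved FRET at 665 and 615 nm.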
# [16] = qHTS assay for cell viability of HEK293 cells (AID 743288; active means well fitted curve in the direction sought with a large enough effect; an effect the other way counts as inactive or inconclusive; further: nearly all actives have a fitted effect of over 50% in size; further: potency means the concentration at half of the fitted maximal effect; on max response: on the % scale 0 is the no-effect control and ±100 the full control effect); settings: ATP luminescence (CellTiter-Glo), 18 h; max response: stronger effect = lower value
# Summary of the method: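 Quantitative high-throughput screen: compounds were pinned onto parental HEK293 cells (2,000 per well) after a minimum 5 h settling at 37 C, incubated 18 h at 37 C, and intracellular ATP measured by luciferase luminescence.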
# [17] = qHTS assay for cell viability of the p53RE-bla HCT-116 cell line (AID 743292; active means well fitted curve in the direction sought with a large enough effect; an effect the other way counts as inactive or inconclusive; further: potency means the concentration at half of the fitted maximal effect; nearly all actives have a fitted effect of over 55% in size)
# Summary of the method: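 After plating at 4,000 cells per well and a 5 h rest at 37 C, HCT-116 cells carrying p53RE-bla received test chemicals in DMSO. Sixteen hours later at 37 C, CellTiter-Glo was added and luminescence recorded following 30 min at room temperature.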
# Wherever efficacy is given: 0% is about no effect.
smiles,measurement,setting,value
COc1cc2c(c(OC)c1OC)-c1ccc(OC)c(=O)cc1[C@@H](NC(C)=O)CC2,"parasite growth, % of DMSO control",[1],34.7%
same,"parasite growth remaining, % of DMSO control (lower = more inhibition)",[2],78.8%
same,"parasite growth, % of control (lower = inhibition)",[3],42.5%
same,"growth, % of control",[4],35.4%
same,efficacy,[5],-81.3% (inactive)
same,AC50,[6],0.316 µM (active)
same,outcome,[7],inactive
same,AC50,[8],0.32 µM (active)
same,AC50,[9],22.4 µM (active)
same,AC50,[10],0.316 µM (active)
COC(=O)N[C@H](C(=O)N[C@@H](Cc1ccccc1)[C@@H](O)CN(Cc1ccc(-c2ccccn2)cc1)NC(=O)[C@@H](NC(=O)OC)C(C)(C)C)C(C)(C)C,efficacy,[5],21.7% (inactive)
same,outcome,[6],inactive
same,outcome,[7],inactive
same,outcome,[8],inactive
same,outcome,[9],inactive
same,outcome,[11],inactive
C=C1C[C@@H]2[C@H](CC[C@]3(C)C(=O)CC[C@@H]23)[C@@]2(C)C=CC(=O)C=C12,max response,[12],-0.643% (inactive)
same,efficacy,[5],112% (inactive)
same,outcome,[6],inactive
same,outcome,[7],inactive
same,outcome,[8],inactive
same,AC50,[9],28.2 µM (active)
same,AC50,[10],25.1 µM (active)
O=C(C1CCCCC1)N1CC(=O)N2CCc3ccccc3C2C1 (configuration not stated),efficacy,[5],43.7% (inactive)
same,outcome,[6],inactive
same,outcome,[7],inactive
same,outcome,[8],inactive
same,outcome,[9],inactive
same,outcome,[11],inactive
CO[C@]12CC[C@@]3(C[C@@H]1[C@](C)(O)C(C)(C)C)[C@@H]1Cc4ccc(O)c5c4[C@@]3(CCN1CC1CC1)[C@H]2O5,"parasite growth, % of DMSO control",[1],5.19% [at 57.2 µM]
same,"parasite growth remaining, % of DMSO control (lower = more inhibition)",[2],6.03% [at 57.2 µM]
same,"growth, % of control",[4],7.07% [at 57.2 µM]
same,efficacy,[5],-151% (inactive)
same,outcome,[6],inactive
same,outcome,[7],inactive
same,outcome,[8],inactive
same,AC50,[9],5.62 µM (active)
same,AC50,[10],3.16 µM (active)
CO/N=C(\C(=O)N[C@@H]1C(=O)N2C(C(=O)O)=C(CSc3nc(=O)c(O)nn3C)CS[C@H]12)c1csc(N)n1,efficacy,[5],11.1% (inactive)
same,outcome,[6],inactive
same,outcome,[7],inactive
same,outcome,[8],inactive
same,outcome,[9],inactive
same,outcome,[11],inactive
O=c1[nH]c2ccccc2n1C1CCN(CCCC(c2ccc(F)cc2)c2ccc(F)cc2)CC1,outcome,[13],inactive
same,outcome,[14],inactive
same,outcome,[15],inactive
same,Potency,[16],50.1 µM (active)
same,efficacy,[5],-303% (inactive)
same,AC50,[6],11.2 µM (active)
same,outcome,[7],inactive
same,AC50,[8],7.95 µM (active)
same,AC50,[9],3.16 µM (active)
same,AC50,[10],3.98 µM (active)
Nc1cc(-c2ccncc2)c[nH]c1=O,efficacy,[5],26.8% (inactive)
same,outcome,[6],inactive
same,outcome,[7],inactive
same,outcome,[8],inactive
same,outcome,[9],inactive
same,outcome,[11],inactive
O=C(NCCN1CCOCC1)c1ccc(Cl)cc1,efficacy,[5],-15.2% (inactive)
same,outcome,[6],inactive
same,outcome,[7],inactive
same,outcome,[8],inactive
same,outcome,[9],inactive
same,outcome,[11],inactive
CC1(C)S[C@@H]2[C@H](NC(=O)C(C(=O)O)c3ccccc3)C(=O)N2[C@H]1C(=O)O (some centres not stated),efficacy,[5],26% (inactive)
same,outcome,[6],inactive
same,outcome,[7],inactive
same,outcome,[8],inactive
same,outcome,[9],inactive
same,outcome,[11],inactive
Cc1onc(-c2ccccc2Cl)c1C(=O)N[C@@H]1C(=O)N2[C@@H]1SC(C)(C)[C@@H]2C(=O)O,efficacy,[5],13.5% (inactive)
same,outcome,[6],inactive
same,outcome,[7],inactive
same,outcome,[8],inactive
same,outcome,[9],inactive
same,outcome,[11],inactive
COC(=O)C(c1ccccc1Cl)N1CCc2sccc2C1 (configuration not stated),efficacy,[5],27.9% (inactive)
same,outcome,[6],inactive
same,outcome,[7],inactive
same,outcome,[8],inactive
same,outcome,[9],inactive
same,outcome,[11],inactive
CCN(CC)CCN1C(=O)CN=C(c2ccccc2F)c2cc(Cl)ccc21,max response,[12],9.52% (inactive)
same,efficacy,[5],47.1% (inactive)
same,outcome,[6],inactive
same,outcome,[7],inactive
same,outcome,[8],inactive
same,AC50,[9],35.5 µM (active)
same,outcome,[10],inactive
CC[C@@H](CO)NCCN[C@@H](CC)CO,efficacy,[5],-17.1% (inactive)
same,outcome,[6],inactive
same,outcome,[7],inactive
same,outcome,[8],inactive
same,outcome,[9],inactive
same,outcome,[11],inactive
NNCCc1ccccc1,efficacy,[5],-18.8% (inactive)
same,outcome,[6],inactive
same,outcome,[7],inactive
same,outcome,[8],inactive
same,outcome,[9],inactive
same,outcome,[11],inactive
C[C@]12C/C(=C/O)C(=O)C[C@@H]1CC[C@@H]1[C@@H]2CC[C@@]2(C)[C@H]1CC[C@]2(C)O,max response,[12],18.9% (inactive)
same,max response,[16],-10.8% (inactive) and -7.35% (inactive)
same,Potency,[17],50.1 µM (active)
same,efficacy,[5],90.8% (inactive)
same,outcome,[6],inactive
same,outcome,[7],inactive
same,outcome,[8],inactive
same,outcome,[9],inactive
same,AC50,[10],14.1 µM (active)
C[N+]1(C)CCC(OC(=O)C(O)(c2ccccc2)C2CCCC2)C1 (configuration not stated),efficacy,[5],28.8% (inactive)
same,outcome,[6],inactive
same,outcome,[7],inactive
same,outcome,[8],inactive
same,outcome,[9],inactive
same,outcome,[11],inactive
OCCN1CCN(CCCN2c3ccccc3Sc3ccc(C(F)(F)F)cc32)CC1,Potency,[12],11.2 µM (active)
same,efficacy,[5],-98.3% (inactive)
same,outcome,[6],inactive
same,outcome,[7],inactive
same,outcome,[8],inactive
same,AC50,[9],3.55 µM (active)
same,AC50,[10],3.16 µM (active)
OCCN1C[C@H](O)[C@@H](O)[C@H](O)[C@H]1CO,efficacy,[5],-21.2% (inactive)
same,outcome,[6],inactive
same,outcome,[7],inactive
same,outcome,[8],inactive
same,outcome,[9],inactive
same,outcome,[11],inactive
NC12CC3CC(CC(C3)C1)C2,efficacy,[5],15% (inactive)
same,outcome,[6],inactive
same,outcome,[7],inactive
same,outcome,[8],inactive
same,outcome,[9],inactive
same,outcome,[11],inactive

# — PubChem BioAssay (NCATS)
